# Laboratory results reported in PubChem BioAssay (NCATS).
# Records with an inconclusive call do not appear. Where a call stands in place of a potency, no number is given. Activity calls are given as the source filed them. The call rests on the fitted dose curve; in most records, active means well fitted curve in the direction sought with a large enough effect; inconclusive means small, poorly fitted or top-dose-only effect, or another doubt; inactive means no such curve, though single readings can be large; an effect the other way counts as inactive or inconclusive.
# Legend:
# [1] = qHTS assay to identify small molecule inhibitors of chordoma cells - UCH-1 (AID 1259355); further: nearly all actives have a fitted effect of over 55% in size
# Summary of the method: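 Luminescent ATP read-out (CellTiter-Glo, 30min at room temperature) measured viability of UCH-1 cells exposed for 48hr to test drugs at 15 concentrations, co-dosed with a five-agent combination of auranofin, camptothecin, doxorubicin, rubitecan and topotecan.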
# [2] = qHTS assay to identify small molecule inhibitors of chordoma cells - UCH-2 (AID 1259356); further: series mostly up to about 46 µM
# [3] = P-glycoprotein substrates identified in KB-8-5-11 adenocarcinoma cell line, qHTS therapeutic library screen (AID 1346987); further: nearly all actives have a fitted effect of over 65% in size; further: potency means the concentration at half of the fitted maximal effect
# Summary of the method: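 Steps: plate 500 KB-8-5-11 cells/well in DMEM + 10% FCS (colchicine removed); pin compounds in dose-response; incubate 72 h, 37 degree C, 5% CO2; add CellTiter-Glo, 5 min; read luminescence.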
SMILES,Potency [1],Potency [2],Potency [3]
Clc1ccc(CSC(Cn2ccnc2)c2ccc(Cl)cc2Cl)cc1 (stereo not drawn),inactive,inactive,
C[C@]12CC[C@H]3[C@@H](CC=C4C[C@@H](O)CC[C@@]43C)[C@@H]1CC[C@@H]2O,inactive,inactive,11.6 µM (active)
Cc1ncc2n1-c1ccc(Cl)cc1C(c1ccccc1F)=NC2,inactive,inactive,
CC(C)(O)C(Cl)(Cl)Cl,inactive,inactive,
C[C@]12Cc3nonc3C[C@@H]1CC[C@@H]1[C@@H]2CC[C@@]2(C)[C@H]1CC[C@]2(C)O,inactive,inactive,5.8 µM (active)
CCC1(c2cccc(O)c2)CCCCN(C)C1 (stereo not drawn),inactive,inactive,inactive
C[C@H]1C(=O)O[C@@H]2CCN3CC=C(COC(=O)[C@](C)(O)[C@]1(C)O)[C@H]23,inactive,inactive,inactive
CN1CCc2cc(Cl)c(O)cc2[C@H]2c3ccccc3CC[C@@H]21,inactive,inactive,inactive
c1cc2c(c(N3CCNCC3)c1)OCCO2,inactive,inactive,inactive
O=C(CCCN1CCC(n2c(=O)[nH]c3ccccc32)CC1)c1ccc(F)cc1,inactive,inactive,
CN1C[C@@H](NS(=O)(=O)N(C)C)C[C@@H]2c3cccc4c3c(cn4C)C[C@H]21,inactive,inactive,
CNC(=O)Oc1cccc2ccccc12,inactive,inactive,inactive
CCN(CC)CCOC(=O)C(C)(c1ccccc1)c1ccccc1,inactive,inactive,
O=C1NCN(c2ccccc2)C12CCN(CCCOc1ccc(F)cc1)CC2,inactive,inactive,
C[N+]1(CCC(C(N)=O)(c2ccccc2)c2ccccc2)CCCCC1,inactive,inactive,inactive
